Shown are actives, neighbours in structure and some others; about 2.4% of the full set was active somewhere.
Pol eta inh: blocks human DNA polymerase eta activity | Q9Y253 | recombinant Pol eta, fluorescent DNA replication assay | Potency, µM (top dose mostly 114 µM), actives largely listed as inhibitors | hit rate 1.2% among 390,000
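Fluorescent replication assay: 50 nM final substrate added after a 15 min room-temperature compound preincubation with 10 nM enzyme. Signal taken at 0 min and again at 10 min.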
FEN1 inh-1: human FEN1 inhibition | P39748 | Recombinant FEN1 flap cleavage, fluorescence, 15 min | Potency, µM (titrated, usually from 114 µM), usual class: inhibitors | hit rate 0.35% among 390,000 | AID 588795; further: nearly all actives have a fitted effect of over 65% in size
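With each library titrated from low to high concentration, compounds met 10 nM FEN1 for 15 min at room temperature before 50 nM substrate was added; readings at 0 and 15 min fed four-parameter Hill curve fits.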
Pol kappa inh: DNA polymerase kappa (human) inhibition; Potency, µM (series often up to 107 µM), most hits filed as inhibitors; Q9UBT6; purified Pol kappa, fluorescent DNA synthesis assay, 10 min; hit rate 0.53% among 400,000; AID 588579
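10 nM Pol kappa preincubated 15 min at room temperature with compounds, then reaction started with substrate at 50 nM final. Fluorescence read kinetically at 0 and 10 min; buffer-only wells served as negative control.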
WRN inhibitor: WRN helicase (human) inhibition | Q14191 | WRN helicase unwinding, fluorescent forked duplex, kinetic | Potency, µM (top dose mostly 114 µM), usual class: inhibitors | hit rate 0.46% among 360,000; further: nearly all actives have a fitted effect of over 55% in size
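Primary qHTS, 1536-well format. 20 nM WRN + compound, 15 min RT; start with 100 nM forked fluorophore/quencher duplex, 2 mM ATP (final); kinetic read ex 525/em 598 nm.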
POLI inh: DNA polymerase iota (human) inhibition; Q9UNA4; Pol iota fluorescent replication assay, 10 min; Potency, µM (titrated, usually from 115 µM), hits mostly inhibitors; hit rate 1% among 390,000
Target sequence (Q9UNA4 whole entry, looked up): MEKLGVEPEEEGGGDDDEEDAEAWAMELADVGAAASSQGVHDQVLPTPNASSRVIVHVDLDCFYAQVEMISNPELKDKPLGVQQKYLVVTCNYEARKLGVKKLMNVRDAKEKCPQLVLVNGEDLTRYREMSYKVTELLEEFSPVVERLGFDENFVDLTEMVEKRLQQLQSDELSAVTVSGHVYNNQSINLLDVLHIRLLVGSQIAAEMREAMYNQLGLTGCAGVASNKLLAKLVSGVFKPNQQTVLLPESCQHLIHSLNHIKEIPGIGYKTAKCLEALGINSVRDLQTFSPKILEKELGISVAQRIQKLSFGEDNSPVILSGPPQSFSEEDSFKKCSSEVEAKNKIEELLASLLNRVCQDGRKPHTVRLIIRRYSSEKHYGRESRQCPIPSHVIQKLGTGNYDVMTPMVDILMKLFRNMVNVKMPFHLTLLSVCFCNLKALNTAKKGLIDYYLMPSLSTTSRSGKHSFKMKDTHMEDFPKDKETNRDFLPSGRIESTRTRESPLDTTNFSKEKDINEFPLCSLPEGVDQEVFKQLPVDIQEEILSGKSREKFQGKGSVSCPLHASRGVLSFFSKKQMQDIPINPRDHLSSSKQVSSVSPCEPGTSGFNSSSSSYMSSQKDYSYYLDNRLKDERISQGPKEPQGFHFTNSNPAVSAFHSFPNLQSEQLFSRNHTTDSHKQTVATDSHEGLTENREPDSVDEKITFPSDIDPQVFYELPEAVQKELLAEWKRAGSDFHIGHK
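Pol iota at 10 nM preincubated 15 min with compounds at room temperature; reaction started with fluorescent substrate, 50 nM final. Fluorescence read kinetically at 0 and 10 min; buffer-only wells as negative control.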
Pol beta inh: DNA polymerase beta (human) inhibition; Pol beta primer extension/strand displacement, fluorescence kinetic; Potency, µM (highest dose often 114 µM), usual class: inhibitors; hit rate 1.3% among 340,000; AID 485314
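Enzyme-only controls used 10 nM Pol beta; buffer lacking enzyme served as negative control. Compound preincubated 15 min, then 50 nM substrate added; 0 and 10 min reads at room temperature.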
FEN1 inh-2: FEN1 inhibition, cherry-pick retest | shares compounds with FEN1 inh-1 | hit rate 79% among 880 | AID 720498 | FEN1 flap cleavage, TAMRA/BHQ2 fluorogenic DNA substrate | Potency, µM, hits mostly inhibitors; further: nearly all actives have a fitted effect of over 60% in size
Numbers stand for hits; – = inactive; ? = inconclusive; · = no result shown; [ ] = remark or other dose. The call rests on the fitted dose curve; in most records, active means well fitted curve in the direction sought with a large enough effect; inconclusive means small, poorly fitted or top-dose-only effect, or another doubt; inactive means no such curve, though single readings can be large; an effect the other way counts as inactive or inconclusive.

SMILES	Pol eta inh	FEN1 inh-1	Pol kappa inh	WRN inhibitor	POLI inh	Pol beta inh	FEN1 inh-2
CCN1/C(=C\c2ccc3cc(C)ccc3[n+]2CC)Sc2cc(C)c(C)cc21	?	·	–	45µM	·	50µM	8.5
CCOC(=O)C(=Cc1ccc(N(C)C)cc1)C(=O)c1ccccc1	·	·	·	–	·	·	·
O=C1/C(=C/c2ccco2)CCC1C1CCCC1 (configuration not stated)	–	–	–	–	–	–	·
CC1(Cc2cc(Cl)ccc2C(F)(F)F)C(=O)Nc2cc(-c3ccccc3Cl)ccc21 (configuration not stated)	·	·	·	–	·	·	·
COc1cccc(C2c3c(ncn(CCCN4CCOCC4)c3=N)Oc3ccc4ccccc4c32)c1 (configuration not stated)	·	·	·	·	·	·	37.9
NN1C(=O)/C(=C2/Sc3ccccc3N2CCCS(=O)(=O)O)SC1=S	50µM	35µM	–	–	?	22µM	?
CC1(C(=O)O)CCCN1C(=O)c1cc2ccccc2s1 (configuration not stated)	·	·	·	–	·	·	·
COc1ccc(NC(=O)COC(=O)c2ccc([N+](=O)[O-])o2)cc1Cl	–	?	–	–	–	–	21.3
Cc1c(NS(=O)(=O)c2cccc(C(=O)NCc3ccc(Cl)cc3)c2)c(=O)n(-c2ccccc2)n1C	–	–	–	–	–	?	·
OC1CCCN(Cc2ccc3ccc4cccc5ccc2c3c45)C1 (configuration not stated)	–	56.2µM	–	–	?	39.8µM	42.6
CC(=O)Nc1sc2c(c1-c1nc3ccccc3s1)CCOC2	·	·	·	·	·	·	?
O=c1cc(C(F)F)oc2c1ccc1ccccc12	–	–	–	–	–	–	·
Cc1sc(NC(=O)CSc2nc(O)cc(=O)[nH]2)nc1-c1ccccc1	–	50µM	–	?	?	–	67
COc1ccc(CNc2ncnc3c2[nH]c2cc(OC)c(OC)cc23)cc1	?	35.5µM	–	–	?	6.31µM	30.1
CC(C)(C)/C(O)=C/c1nc2ccccc2oc1=O	–	20µM	–	–[11.6 µM]	–	–	30
O=C1OC2(CCCCC2)CC2=C1C1O[C@](CCCCN3C(=O)c4ccccc4C3=O)(Cc3ccccc31)O2	·	·	·	·	·	–[22.9 µM]	·
CC(C)(C)N(Cc1ccccc1)C(=O)COC(=O)c1ccc([N+](=O)[O-])o1	?	?	–	–	–	·	21
CCOc1ccc(S(=O)(=O)Nc2cc3c(C(=O)OC)c(COC)oc3c3ccccc23)cc1	–	–	–	·	–	?	·
NC(=O)c1ccc(N=Nc2c(O)c3ccccc3[nH]c2=O)cc1	·	·	·	·	·	–	·
NCCCNc1ncnc2ccc(-c3ccc4c(c3)OCO4)cc12	·	·	·	·	·	·	38
CC(C)C[C@H](NC(=O)[C@H](CC(C)C)NC(=O)[C@H](CCC(N)=O)NC(=O)[C@H](CO)NC(=O)[C@@H]1CCCN1C(=O)[C@H](CO)NC(=O)[C@H](CO)NC(=O)[C@@H](NC(=O)[C@H](Cc1cnc[nH]1)NC(=O)[C@H](CCC(=O)O)NC(=O)[C@H](Cc1ccc(O)cc1)NC(=O)[C@H](CCCCN)NC(=O)[C@H](CCC(N)=O)NC(=O)[C@H](Cc1ccc(O)cc1)NC(=O)[C@H](CC(=O)O)NC(=O)[C@@H](NC(=O)[C@@H]1CCCN1C(=O)[C@H](CC(=O)O)NC(=O)[C@H](CC(N)=O)NC(=O)[C@H](CC(=O)O)NC(=O)CNC(=O)[C@H](CC(=O)O)NC(=O)[C@@H]1CCCN1C(=O)[C@H](CCC(N)=O)NC(=O)[C@H](Cc1ccc(O)cc1)NC(=O)[C@H](C)NC(=O)[C@H](Cc1c[nH]c2ccccc12)NC(=O)[C@H](Cc1ccccc1)NC(=O)[C@@H](NC(=O)[C@@H](N)CO)[C@@H](C)O)[C@@H](C)O)[C@@H](C)O)C(=O)N[C@@H](C)C(=O)N1CCC[C@H]1C(=O)NCC(=O)N[C@@H](CC(=O)O)C(=O)N[C@@H](Cc1ccc(O)cc1)C(=O)O	·	·	–	·	·	·	·
CN1CCN(C(=O)Cn2ncc3c4ccccc4n(Cc4ccc(Cl)cc4)c3c2=O)CC1	–	–	–	·	–	–	·
CCCNC(=O)c1ccc2c(=O)c(O)c(-c3cccc(Br)c3)[nH]c2c1	–	32µM	–	–[11.6 µM]	?	–	38
CN1C=C/C(=C\c2cc[n+](C)c3ccccc23)c2ccccc21	–	28µM	–	40µM	–	?	8.5
Cc1noc(NS(=O)(=O)c2ccc(NC(=O)C(Cl)(Cl)Cl)cc2)c1C	–	–	–	–	–	–	·
SMILES	Pol eta inh	FEN1 inh-1	Pol kappa inh	WRN inhibitor	POLI inh	Pol beta inh	FEN1 inh-2
O=C(COC(=O)c1ccc([N+](=O)[O-])o1)NCc1ccc2c(c1)OCO2	79µM	18µM	–	–	?	·	7.6
CC(NS(=O)(=O)c1ccc(Br)cc1)C(=O)NCc1ccco1 (configuration not stated)	–	–	–	–	–	–	·
CCC(=O)NCCc1nc2cc(NC(=O)c3cccc(Br)c3)ccc2n1C	–	–	–	·	–	–	·
Nc1c(Cl)cc(-c2[nH]c3cc(C(=O)NCCO)ccc3c(=O)c2O)cc1Cl	?	18µM	–	–	?	–	30
CCOC(=O)c1ccccc1NC(=O)c1cc2c(=O)oc3ccc(C)cc3c2s1	–	–	–	·	–	–	·
O=C(O)CC/C(=C\c1ccc(N2CCOCC2)c([N+](=O)[O-])c1)c1nc2ccccc2s1	–	–	–	–	–	–	·
COc1ccc(C2=CC(=O)C[C@H](c3ccc(OC)cc3)C2)cc1	–	–	–	–	–	·	·
CCn1c(=O)cc(SCC(=O)NCc2ccc(OC)cc2OC)c2ccccc21	–	–	–	·	–	–	·
CCCCOc1ccc(-c2nnn(CC(=O)NCc3ccco3)n2)cc1	–	–	–	–	?	–	·
O=C(O)/C(=C\c1ccc(Cl)cc1)c1ccc(S(=O)(=O)N2CCCC2)s1	?	–	?	–	–	·	·
CCOc1ccc(/C=C2\SC(=S)N(NS(=O)(=O)c3ccc(C)cc3)C2=O)cc1OC	?	–	–	–	–	–	·
Cc1csc2c1c(=O)n(O)c(=O)n2Cc1ccccc1	·	·	·	·	·	·	0.11
O=C(COC(=O)c1ccc([N+](=O)[O-])o1)NC1CCCc2ccccc21 (configuration not stated)	?	?	–	–	?	·	24
O=c1[nH]c2cnn(-c3ccccc3)c2c(=O)n1O	?	0.5µM	–	–[11.6 µM]	–	·	21
Cc1cc2ccccc2c(=O)[nH]1	–	–	–	–	–	–	·
CCN(CC)S(=O)(=O)c1cc(NC(=O)CSc2nnc(N)s2)ccc1C	–	–	–	–	–	·	·
CCOC(=O)N1CCc2c(sc3c2c(=O)n(Cc2ccccc2)c(=O)n3CC(=O)Nc2ccc(C)cc2C)C1	–	–	–	·	–	–	·
C/C(=N\NC(=O)c1ccc(OC2OCCOC2Oc2ccc(C(=O)N/N=C(\C)c3ccncc3)cc2)cc1)c1ccncc1 (configuration not stated)	?	–	–	–	?	?	67
Cc1c(Cc2ccccc2)c(=O)oc2cc(O)ccc12	–	–	–	–	–	–	·
COc1cc2c(Nc3ccc(Br)cc3F)ncnc2cc1OCC1CCN(C)CC1	·	·	–[19.4 µM]	·	·	·	·

Assay outcomes deposited in PubChem by National Center for Advancing Translational Sciences (NCATS).
